From PubChem BioAssay (NCATS)
Where “and” joins values, the source holds several entries; their conditions need not be identical. Equal values may be shown once. A number with no mark means an inactive call. Records with an inconclusive call do not appear. A call without a number means that no potency is given here. Calls of active or inactive are those of the source. Unless noted, calls come from the whole dose curve; as a rule, active = well fitted curve in the direction sought with a large enough effect; inconclusive = small, poorly fitted or top-dose-only effect, or another doubt; inactive = no such curve, though single readings can be large; an effect the other way counts as inactive or inconclusive.

Legend:
[1] = qHTS assay for small molecule disruptors of the mitochondrial membrane potential - 5 hr assay (AID 651755; calls by dose curve; note: nearly all actives have a fitted effect of over 40% in size); conditions: JC-1-type ratio dye; series mostly up to 92.2 µM
In short: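 Read-out: ratiometric Mito-MPS fluorescence, green monomer (ex 490/em 535) vs red mitochondrial aggregate (ex 540/em 590). HepG2 cells treated 5 hr at 37C before 30 min dye loading.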

[2] = qHTS assay for environmental chemicals that activate the Aryl hydrocarbon Receptor (AhR) signaling pathway (AID 651777); conditions: 1A2-DRE human hepatoma cells, luciferase, 24 h; activation: stronger effect = higher value; note: nearly all actives have a fitted effect of over 15% in size; note: potency is the fitted concentration of half-maximal effect
In short: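 Luminescence read-out: One-Glo added for 30 min at RT after 24 hr compound treatment (37 C, 5% CO2) of human hepatoma cells expressing a DRE/CYP1A2 promoter–luciferase reporter; increased signal indicates AhR activation.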

[3] = target: Peroxisome proliferator-activated receptor alpha (Homo sapiens) (UniProt Q07869); assay: qHTS assay for small molecule agonists of the peroxisome proliferator-activated receptor alpha (PPARalpha) signaling pathway (AID 651778); conditions: PathHunter PPARalpha complementation, chemiluminescence, 6 h; stronger effect = higher value
Chain of Peroxisome proliferator-activated receptor alpha (Homo sapiens) (Q07869 whole entry, looked up, the tested form may be a part): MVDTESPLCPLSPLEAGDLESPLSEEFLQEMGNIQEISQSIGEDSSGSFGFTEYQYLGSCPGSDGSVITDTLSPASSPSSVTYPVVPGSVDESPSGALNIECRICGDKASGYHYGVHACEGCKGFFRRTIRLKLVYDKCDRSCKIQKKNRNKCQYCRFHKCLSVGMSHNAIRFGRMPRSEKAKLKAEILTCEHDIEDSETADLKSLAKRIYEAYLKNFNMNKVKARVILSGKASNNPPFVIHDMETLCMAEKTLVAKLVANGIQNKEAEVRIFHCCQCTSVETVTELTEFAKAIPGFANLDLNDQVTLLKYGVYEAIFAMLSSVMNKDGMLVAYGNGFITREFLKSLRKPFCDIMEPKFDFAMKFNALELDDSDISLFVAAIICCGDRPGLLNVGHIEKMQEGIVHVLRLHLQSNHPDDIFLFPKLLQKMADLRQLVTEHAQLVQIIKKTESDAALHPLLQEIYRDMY
In short: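 Enzyme-fragment complementation assay in which ligand-bound PPARalpha translocates and forms an active enzyme that generates chemiluminescence. Cells were plated overnight, exposed to compound for 6 hr at 37 C, and then given detection reagent for 60 min at room temperature.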

[4] = target: Nuclear receptor ROR-gamma (Homo sapiens) (UniProt P51449); assay: qHTS assay for small molecule antagonists of the retinoid-related orphan receptor gamma (ROR-gamma) signaling pathway (AID 651802); conditions: ROR-gamma antagonist cell reporter assay; series mostly up to 92.2 µM; note: nearly all actives have a fitted effect of over 60% in size; note: potency is the fitted concentration of half-maximal effect
Chain of Nuclear receptor ROR-gamma (Homo sapiens) (P51449 whole entry, looked up): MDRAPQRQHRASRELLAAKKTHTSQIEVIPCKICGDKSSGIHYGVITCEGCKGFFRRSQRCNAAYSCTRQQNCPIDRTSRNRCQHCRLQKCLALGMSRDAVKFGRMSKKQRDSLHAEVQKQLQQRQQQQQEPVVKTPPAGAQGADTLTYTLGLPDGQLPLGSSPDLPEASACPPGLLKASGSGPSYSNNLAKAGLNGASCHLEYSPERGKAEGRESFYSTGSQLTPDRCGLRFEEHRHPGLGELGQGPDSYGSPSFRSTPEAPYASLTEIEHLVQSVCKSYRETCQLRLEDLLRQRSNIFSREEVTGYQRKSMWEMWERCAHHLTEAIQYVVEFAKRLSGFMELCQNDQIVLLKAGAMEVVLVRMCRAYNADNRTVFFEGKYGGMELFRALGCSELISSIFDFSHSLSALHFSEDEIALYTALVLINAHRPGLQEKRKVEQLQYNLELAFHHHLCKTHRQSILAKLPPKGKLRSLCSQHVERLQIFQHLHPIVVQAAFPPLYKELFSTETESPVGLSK
In short: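 Doxycycline-induced reporter activity in engineered CHO cells (TET-inducible ROR, RORE-LUC) was measured by luminescence after 16hr compound exposure at 37C.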

[5] = qHTS assay for small molecule agonists of the antioxidant response element (ARE) signaling pathway measured by Nrf2-dependant transcriptional activity (AID 720636; active = well fitted curve in the direction sought with a large enough effect in the repeat runs; an effect the other way counts as inactive or inconclusive;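 note: HepG2 cells with an ARE-driven luciferase reporter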); conditions: ARE-luc HepG2, Nrf2 luciferase reporter, 16 h; series mostly up to 92.4 µM
In short: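 HepG2 ARE-luc reporter line, 1% dialyzed FBS; 6 hr attachment at 37 C, compound pinned in, 16 hr at 37 C/5% CO2; ONE-Glo, 30 min RT, luminescence read.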

[6] = qHTS assay for small molecule antagonists of the retinoid-related orphan receptor gamma (ROR-gamma) signaling pathway - cell viability counter screen (AID 720652; active = well fitted curve in the direction sought with a large enough effect in the repeat runs; an effect the other way counts as inactive or inconclusive;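 note: compound exposure lasted 16 hr before ATP read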; note: potency is the fitted concentration of half-maximal effect); conditions: RORgamma reporter cell line viability counter screen; series mostly up to 92.2 µM
In short: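 ATP-based viability readout in the ROR-gamma reporter CHO cells after 16 hr compound exposure under doxycycline induction.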

[7] = qHTS assay for small molecule agonists of the antioxidant response element (ARE) signaling pathway measured by Nrf2-dependant transcriptional activity - cell viability counter screen (AID 720653; active = well fitted curve in the direction sought with a large enough effect in the repeat runs; an effect the other way counts as inactive or inconclusive); conditions: ARE-bla HepG2 viability, CellTiter-Glo ATP luminescence, 16 h; stronger effect = lower value
In short: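 ARE-bla HepG2 cells treated with compounds for 16 h at 37C; this counter screen measures viability as intracellular ATP by CellTiter-Glo luminescence after 30 min at room temperature.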

[8] = qHTS assay for cell viability of HEK293 cells (AID 743288); conditions: ATP luminescence (CellTiter-Glo), 18 h, stronger effect = lower value; note: nearly all actives have a fitted effect of over 50% in size
In short: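 After 18 h compound exposure at 37 C, parental HEK293 cells (2,000/well) are lysed with CellTiter-Glo and luminescence is read following 30 min at room temperature.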

[9] = qHTS assay for cell viability of the p53RE-bla HCT-116 cell line (AID 743292); conditions: p53RE-bla HCT-116 viability, ATP luminescence, 16 h; series mostly up to 95 µM; note: nearly all actives have a fitted effect of over 55% in size; note: potency is the fitted concentration of half-maximal effect
In short: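 Luminescent ATP quantitation (CellTiter-Glo) served as the viability read-out; reagent was added after 16 h compound exposure at 37 C and read after 30 min at room temperature. Cells: p53RE-bla HCT-116, 4,000 per well.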

[10] = target: Nuclear receptor subfamily 1 group I member 2 (Rattus norvegicus) (UniProt Q9R1A7); assay: qHTS assay for small molecule activators of the rat pregnane X receptor (rPXR) signaling pathway (AID 651751; call rule not given here); conditions: rPXR reporter cells, luciferase (One-Glo), 24 h
Chain of Nuclear receptor subfamily 1 group I member 2 (Rattus norvegicus) (Q9R1A7 whole entry, looked up): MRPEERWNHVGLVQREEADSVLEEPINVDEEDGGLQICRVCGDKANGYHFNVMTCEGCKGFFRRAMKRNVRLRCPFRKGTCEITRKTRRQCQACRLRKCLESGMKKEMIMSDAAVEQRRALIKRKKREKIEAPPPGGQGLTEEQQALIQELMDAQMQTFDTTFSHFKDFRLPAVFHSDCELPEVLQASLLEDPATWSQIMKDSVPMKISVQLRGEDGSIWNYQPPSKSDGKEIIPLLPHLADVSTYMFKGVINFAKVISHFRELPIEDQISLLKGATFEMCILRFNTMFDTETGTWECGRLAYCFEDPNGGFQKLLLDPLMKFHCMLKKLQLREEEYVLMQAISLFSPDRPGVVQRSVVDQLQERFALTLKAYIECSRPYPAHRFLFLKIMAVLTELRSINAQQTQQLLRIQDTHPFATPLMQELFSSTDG

[11] = target: Tumor necrosis factor (Homo sapiens) (UniProt P01375); assay: qHTS assay to identify small molecules that stimulate Tumor Necrosis Factor-alpha (TNF-alpha) secretion (AID 651757; active = well fitted curve in the direction sought with a large enough effect in the signal ratio; the % refers to the signal ratio; note: potency is the fitted concentration of half-maximal effect); conditions: Human cells, HTRF 665/615 ratio; series mostly up to 92.2 µM
Chain of Tumor necrosis factor (Homo sapiens) (P01375 whole entry, looked up): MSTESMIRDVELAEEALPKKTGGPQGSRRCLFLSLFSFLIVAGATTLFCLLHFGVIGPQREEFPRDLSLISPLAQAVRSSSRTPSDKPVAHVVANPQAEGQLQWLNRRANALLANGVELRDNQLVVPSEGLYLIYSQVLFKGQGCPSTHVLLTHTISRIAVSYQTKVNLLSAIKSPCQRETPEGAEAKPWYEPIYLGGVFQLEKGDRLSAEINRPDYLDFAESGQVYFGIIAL
In short: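 Using 3000 THP-1 cells per well, compounds and controls were applied for 17 hrs at 37 C. Detection followed with two labeled anti-TNF-alpha antibodies (cryptate donor, XL665 acceptor) for 3 hr at room temperature, measured by TR-FRET.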

[12] = qHTS assay to identify small molecules that stimulate interleukin-8 (IL-8) secretion (AID 651758; active = well fitted activation curve with a large enough effect in the signal ratio; the % refers to the signal ratio; note: potency is the fitted concentration of half-maximal effect); conditions: HTRF ratio (665/615); series mostly up to 92.2 µM
In short: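 Compounds are added to THP-1 cells (2000 per well) and left 16 hrs at 37 C. A labeled anti-IL-8 antibody pair is then added, and IL-8 secretion is measured by time-resolved FRET after 1-3 hrs at room temperature.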

[13] = qHTS assay for small molecule activators of the human pregnane X receptor (PXR) signaling pathway (AID 720659; call rule not given here); conditions: DPX-2 HepG2 CYP3A4-luciferase, 24 h; series mostly up to 92.3 µM
[14] = qHTS assay for small molecule disruptors of the mitochondrial membrane potential - 1 hr assay (AID 651754; calls by dose curve; note: nearly all actives have a fitted effect of over 35% in size); conditions: series mostly up to 92.2 µM
In short: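 In this qHTS format, a 1 hr compound treatment of HepG2 cells precedes Mito-MPS staining, and membrane potential is judged from aggregate (red) against monomer (green) fluorescence intensity.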

Structure (SMILES)	Potency [1]	activation [2]	max response [3]	Potency [4]	outcome [5]	Potency [6]	max response [7]	max response [8]	Potency [9]	max response [10]	Potency [11]	Potency [12]	outcome [13]	Potency [14]	Potency [2]
Nc1cccc(S(=O)(=O)O)c1	inactive	-0.739%	-1.84%	inactive	inactive	inactive	8.17%	0.367%	inactive	7.17%					
CC=O		1.11%	-2.4%	inactive	inactive	inactive	5.19%	-3.08%	inactive	-4.58%	inactive	inactive	inactive		
Nc1ccc(Cl)cc1[N+](=O)[O-]		1.69%	-2.8%		inactive		0.225%	-4.72%	inactive	1.08%	inactive		inactive		
O=Cc1c(Cl)cccc1Cl		1.15%	25.1%	16.8 µM (active)	inactive	inactive	11.9%	-9.95%	inactive	8%	inactive				
O=C(O)CN(CC(=O)O)CC(=O)O			0.802% and -1.95% and -0.798%	inactive	inactive	inactive	-26.1% and -5.78% and 9.03%	8.87% and -10.3% and 10.6%	inactive		inactive		inactive		
Cc1c(N)cccc1N		6.39%	0.845%		inactive		1.04%	6.3%	inactive	3.73%			inactive		
Clc1cc(Cl)cc(Cl)c1	inactive	2.15%	0.786%		inactive	inactive	-5.36%	-3.91%	inactive			inactive	inactive	inactive	
Cc1cccc2sc(N)nc12			-1.18%	inactive	inactive	inactive	-5.19%	2.69%	inactive	7.23%	inactive		inactive		
CC(C)(C)c1ccc(OCC2CO2)cc1 (stereo not drawn)	inactive	8.83%	-5.01%	inactive	inactive	inactive	4.81%		inactive		inactive			inactive	
CC(=C/C=C/C(C)=C/C=C/C=C(C)/C=C/C=C(C)/C=C/C(=O)O)/C=C/C(=O)O		2.66%		inactive	inactive	inactive	-9.67%		inactive	9.17%	inactive		inactive		
CN(C)CCCCl			-1.33%	inactive	inactive	inactive	19.9%		inactive	3.08%	inactive		inactive		
Clc1ccc(Cl)c(Cl)c1Cl		0.208% and -1.37%	-7.17% and 0.0854%	inactive	inactive	inactive	13.5% and -3.85%	5.4% and -1.16%	inactive	-5.98% and -1.32%	inactive		inactive		
O=[N+]([O-])c1ccccc1CCO		0.213%	-1.29%	inactive	inactive	inactive	-3.69%		inactive	5.68%	inactive		inactive		
CC1=C(/C=C/C(C)=C/C=C/C(C)=C\C=O)C(C)(C)CCC1	inactive	6.53%				26.6 µM (active)		-22%	44.7 µM (active)		inactive	0.422 µM (active)		inactive	
C[C@@H]1CC2(OC3C[C@@]4(C)C5=CC[C@H]6C(C)(C)C(O[C@@H]7OC[C@@H](O)[C@H](O)[C@H]7O)CC[C@@]67C[C@@]57CC[C@]4(C)C31)OC(O)C1(C)OC21 (stereo partly drawn)	inactive	-0.875%	8.86%	21.1 µM (active)	inactive			-9.95%	inactive		inactive	inactive	inactive	inactive	
CCOc1cc(OCC)c(C(C)=O)cc1OCC	inactive	3.71%	0.501%	inactive	inactive	inactive	3.21%		inactive		inactive	inactive		inactive	
CC#N	inactive	0.208%	-2.21%		inactive	inactive	-0.353%		inactive		inactive	inactive	inactive	inactive	
Cc1ccc2nc(-c3ccc(N)cc3)sc2c1S(=O)(=O)O			2.42%			inactive	-24.5%	-7.88%	inactive		8.41 µM (active)				39.8 µM (active)
Nc1ccc([N+](=O)[O-])c(N)c1		1.41%	-0.849%	inactive	inactive	inactive	-4.59%	8.4%	inactive	1.18%		inactive	inactive		
O=[N+]([O-])c1ccc2nc[nH]c2c1			-4.28%	inactive	inactive		-5.47%		inactive	-0.905%		inactive	inactive		
COC(=O)CCCC(=O)OC			-1.53%	inactive	inactive	inactive	4.37%		inactive	1.21%			inactive		
